Source: PubChem BioAssay AID1159580 (chemical genetic matrix, 2015)
Where “and” joins values, the source holds several entries; their conditions need not be identical. Identical values can stand only once. The campaign covered roughly 5,500 compounds. About 2,000 (36%) were called active. Roughly 18% stayed inconclusive and do not appear here. No stated cut-off is given here; in the data, active means normalized growth mostly below about 0.91 (no sharp cut-off); inconclusive means no clear call, values can overlap the other calls; inactive means mostly above about 0.92. This is one part of the list.

Test: chemical genetic growth profiling, strain panel (AID 1159580);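 further: tested at 20 µM; growth read once vehicle control cultures reached saturation at 30 °C; 1 = growth at the plate median or of vehicle wells; lower values mean less growth of the strain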
Details: S. cerevisiae deletion strains, growth OD

Measured: normalized growth

CC(=O)OC1CCC23C(=O)OC45CCC(C6=CC(=O)OC6)C4(C)CCC2C5CCC3(O)C1 (centres undefined)
inactive: locus YAL021C, strain ccr4, active compounds read low 1 | locus YAL026C, strain drs2, active compounds read low 0.979 | locus YAL030W, strain snc1, active compounds read low 0.996 | locus YBL061C, strain skt5, active compounds read low 0.975 | locus YBR009C, strain hhf1, active compounds read low 0.998 | locus YBR021W, strain FUR4, active compounds read low 1 | locus YBR023C, strain chs3, active compounds read low 0.991 | locus YBR171W, strain sec66, active compounds read low 0.953 | locus YBR229C, strain ROT2, active compounds read low 1.01 | locus YBR231C, strain swc5, active compounds read low 0.987 | locus YBR279W, strain paf1, active compounds read low 1.01 | locus YCL011C, strain gbp2, active compounds read low 1 | locus YCL016C, strain dcc1, active compounds read low 1.04 | locus YCL029C, strain bik1, active compounds read low 1.02 | locus YCL061C, strain MRC1, active compounds read low 0.997 | locus YCL069W, strain vba3, active compounds read low 0.979 | locus YCR088W, strain abp1, active compounds read low 0.986 | locus YDL005C, strain med2, active compounds read low 0.98 | locus YDL035C, strain GPR1, active compounds read low 1.05 | locus YDL040C, strain nat1, active compounds read low 0.99 | locus YDL074C, strain BRE1, active compounds read low 1.1 | locus YDL101C, strain DUN1, active compounds read low 1.01 | locus YDL185W, strain tfp1, active compounds read low 0.992 | locus YDL192W, strain arf1, active compounds read low 1.03 | locus YDR001C, strain nth1, active compounds read low 0.991 | locus YDR069C, strain doa4, active compounds read low 0.963 | locus YDR101C, strain arx1, active compounds read low 1 | locus YDR137W, strain rgp1, active compounds read low 1.03 | locus YDR159W, strain sac3, active compounds read low 0.961 | locus YDR162C, strain NBP2, active compounds read low 1.03 | locus YDR195W, strain ref2 0.943 | locus YDR297W, strain sur2, active compounds read low 0.987 | locus YDR318W, strain mcm21, active compounds read low 1.02 | locus YDR334W, strain swr1, active compounds read low 0.959 | locus YDR335W, strain msn5, active compounds read low 0.992 | locus YDR388W, active compounds read low 0.998 | locus YDR392W, strain spt3, active compounds read low 0.962 | locus YDR502C, strain sam2, active compounds read low 1.02 | locus YEL003W, strain gim4, active compounds read low 0.988 | locus YEL037C, strain rad23, active compounds read low 0.97 | locus YEL061C, strain CIN8 (second series), active compounds read low 0.981 | locus YER015W, strain faa2, active compounds read low 0.977 | locus YER016W, strain bim1, active compounds read low 0.994 | locus YER110C, active compounds read low 0.997 | locus YER111C, strain swi4, active compounds read low 0.95 | locus YER155C, strain BEM2 (second series), active compounds read low 0.968 | locus YER155C, strain BEM2, active compounds read low 1 | locus YER167W, strain BCK2, active compounds read low 1.01 | locus YFR010W, strain ubp6, active compounds read low 0.959 | locus YGL078C, strain dbp3, active compounds read low 1 | locus YGL086W, strain mad1, active compounds read low 1 | locus YGL167C, strain pmr1, active compounds read low 0.978 | locus YGL173C, strain kem1, active compounds read low 0.972 | locus YGL227W, strain vid30, active compounds read low 0.994 | locus YGL240W, strain doc1, active compounds read low 0.973 | locus YGL248W, strain PDE1, active compounds read low 1.06 | locus YGL253W, strain hxk2, active compounds read low 0.98 | locus YGR135W, strain pre9, active compounds read low 0.997 | locus YGR252W, strain gcn5, active compounds read low 1 | locus YHR013C, strain ard1, active compounds read low 0.994 | locus YHR027C, strain rpn1, active compounds read low 0.971 | locus YHR030C, strain SLT2, active compounds read low 1.02 and 0.956 | locus YHR079C, strain IRE1 (second series), active compounds read low 0.994 | locus YHR079C, strain IRE1, active compounds read low 0.984 | locus YHR094C, strain hxt1, active compounds read low 1 | locus YHR129C, strain ARP1, active compounds read low 1.02 | locus YHR142W, strain chs7, active compounds read low 1.02 | locus YHR200W, strain rpn10, active compounds read low 1.01 | locus YIL066C, strain RNR3, active compounds read low 1.03 | locus YIL073C, strain SPO22, active compounds read low 1.11 | locus YIL125W, strain kgd1, active compounds read low 1.02 | locus YIR030C, strain dcg1, active compounds read low 1 | locus YJL092W, strain hpr5, active compounds read low 0.971 | locus YJL095W, strain BCK1 (second series), active compounds read low 0.96 | locus YJL095W, strain BCK1, active compounds read low 1.08 and 0.965 | locus YJL115W, strain asf1, active compounds read low 0.979 | locus YJL129C, strain trk1, active compounds read low 0.973 | locus YJL134W, strain LCB3, active compounds read low 1.01 | locus YJL154C, strain vps35, active compounds read low 0.988 | locus YJL164C, strain tpk1, active compounds read low 1.04 | locus YJL166W, strain qcr8, active compounds read low 0.977 | locus YJL168C, strain set2, active compounds read low 1.01 | locus YJL187C, strain SWE1 (second series), active compounds read low 1.02 | locus YJR043C, strain POL32, active compounds read low 1.05 | locus YJR066W, strain TOR1, active compounds read low 0.883 | locus YKL009W, strain mrt4, active compounds read low 1.02 | locus YKL068W, active compounds read low 1.01 | locus YKL085W, strain MDH1 (second series), active compounds read low 1 | locus YKL085W, strain MDH1, active compounds read low 1 | locus YKL160W, strain elf1, active compounds read low 1.06 | locus YKR001C, strain vps1, active compounds read low 1.02 | locus YKR026C, strain gcn3, active compounds read low 0.976 | locus YKR091W, strain srl3, active compounds read low 0.994 | locus YLL001W, strain dnm1, active compounds read low 1.01 | locus YLL026W, active compounds read low 0.996 | locus YLL041C, strain sdh2, active compounds read low 0.966 | locus YLR027C, strain aat2, active compounds read low 0.988 | locus YLR039C, strain RIC1, active compounds read low 1.23 | locus YLR058C, strain SHM2, active compounds read low 1.02 | locus YLR102C, strain apc9, active compounds read low 0.994 | locus YLR113W, strain HOG1, active compounds read low 1.01 | locus YLR221C, strain rsa3, active compounds read low 0.981 | locus YLR258W, strain gsy2, active compounds read low 1 | locus YLR262C, strain YPT6 (second series), active compounds read low 1.01 | locus YLR268W, strain sec22, active compounds read low 1.02 | locus YLR320W, strain mms22, active compounds read low 0.988 | locus YLR342W, strain FKS1 (second series), active compounds read low 1.06 | locus YLR342W, strain FKS1, active compounds read low 0.995 | locus YLR357W, strain rsc2, active compounds read low 0.973 | locus YLR370C, strain arc18, active compounds read low 0.986 | locus YLR371W, strain rom2, active compounds read low 1.02 | locus YLR384C, strain iki3, active compounds read low 0.997 | locus YLR418C, strain cdc73, active compounds read low 1.06 | locus YML016C, strain PPZ1, active compounds read low 1.01 | locus YML032C, strain rad52, active compounds read low 1.01 | locus YML120C, strain ndi1, active compounds read low 1.01 | locus YML124C, strain tub3, active compounds read low 1.01 | locus YMR058W, strain fet3, active compounds read low 0.988 | locus YMR078C, strain ctf18, active compounds read low 1.01 | locus YMR125W, strain sto1, active compounds read low 0.992 | locus YMR129W, active compounds read low 0.986 | locus YMR205C, strain PFK2, active compounds read low 1.01 | locus YMR223W, strain ubp8, active compounds read low 1 | locus YMR231W, strain pep5, active compounds read low 0.97 | locus YMR263W, strain SAP30, active compounds read low 1.01 | locus YMR307W, strain GAS1, active compounds read low 1.16 | locus YNL067W, strain RPL9B, active compounds read low 0.999 | locus YNL071W, strain lat1, active compounds read low 0.994 | locus YNL183C, strain NPR1, active compounds read low 0.922 | locus YNL209W, strain ssb2, active compounds read low 0.996 | locus YNL233W, strain BNI4, active compounds read low 1.05 | locus YNL248C, strain rpa49, active compounds read low 0.989 | locus YNL250W, strain rad50, active compounds read low 1.03 | locus YNL271C, strain bni1, active compounds read low 1.02 | locus YNL298W, strain CLA4, active compounds read low 1.01 | locus YNL307C, strain MCK1, active compounds read low 1.02 | locus YNL322C, strain KRE1 (second series), active compounds read low 0.987 | locus YNR049C, strain mso1, active compounds read low 0.967 | locus YNR052C, strain pop2, active compounds read low 0.996 | locus YOL006C, strain TOP1, active compounds read low 1.28 | locus YOL012C, strain htz1 0.952 | locus YOL147C, strain pex11, active compounds read low 1.02 | locus YOR001W, strain rrp6, active compounds read low 0.929 | locus YOR061W, strain CKA2, active compounds read low 1.02 | locus YOR069W, strain VPS5, active compounds read low 1 | locus YOR070C, strain gyp1, active compounds read low 0.982 | locus YOR080W, strain dia2, active compounds read low 0.98 | locus YOR083W, strain WHI5, active compounds read low 1.06 | locus YOR106W, strain vam3, active compounds read low 1.05 | locus YOR136W, strain idh2, active compounds read low 0.997 | locus YOR144C, strain elg1, active compounds read low 1 | locus YOR184W, strain ser1, active compounds read low 1.02 | locus YOR231W, strain MKK1, active compounds read low 0.976 | locus YOR265W, strain rbl2, active compounds read low 0.996 | locus YOR270C, strain vph1, active compounds read low 1 | locus YOR290C, strain snf2, active compounds read low 1.02 | locus YOR316C, strain cot1, active compounds read low 1.02 | locus YPL051W, strain arl3, active compounds read low 0.967 | locus YPL055C, strain LGE1, active compounds read low 1.09 | locus YPL078C, strain atp4, active compounds read low 1.06 | locus YPL106C, strain sse1, active compounds read low 1 | locus YPL240C, strain hsp82, active compounds read low 0.979 | locus YPL241C, strain CIN2, active compounds read low 1.02 | locus YPL256C, strain CLN2, active compounds read low 0.975 | locus YPR119W, strain clb2, active compounds read low 0.999 | locus YPR141C, strain kar3, active compounds read low 0.997 | locus YPR163C, strain tif3, active compounds read low 1.01 | locus YPR167C, strain met16, active compounds read low 1.02 | strain wtn01, active compounds read low 1
